61 molecules from PubChem BioAssay AID1016 (Sanford-Burnham Center for Chemical Genomics, 2008) can be followed below.

SMILES strings stand for the structures. Screen size: about 200,000 compounds; about 330 (0.17%) were called active. For the sample, actives were picked, then their nearest neighbours and some compounds at random. Values without a mark were called inactive.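 The calls were made as follows: active = activation factor of 2 or more at 20 µM, a signal rise over negative controls twice the positive control's; inactive = the rest.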 Where a SMILES comes first, the peptide text is derived from it. [ ]: non-standard residue; d: D form. ξ: configuration not given here. ξM = CSCCC(N)C(=O)O

The experiment has as its system alkaline phosphatase, intestinal [Bos taurus]. The experiment can be described thus: IAP enzyme activity enhancers – biochemical, bovine IAP, CDP-star luminescence, primary screen (AID 1016). Particulars: purified bovine IAP, 30 min, at 20 µM, stronger effect = higher value, fold of DMSO-control signal, blank-subtracted.
With `Cc1ccc(NC(=O)c2csc3c2CCCC3)cc1`, the activation factor was 0.9.
Regarding `Cc1ccc(S(=O)(=O)Nc2nc(N)n(-c3ccccc3)n2)cc1`, the activation factor was 1.2.
The same measure for `CS(=O)(=O)n1nc(-c2ccco2)nc1N`: 1.2; for `CCN(CC)CCCSc1nc2ccccc2s1`: 1.1.
As to `CCCn1c(C(O)c2cc(OC)ccc2OC)nc2ccccc21` (stereo unspecified), the activation factor is 73.3 (active).
For `Oc1c(C(c2ccccn2)N2CCOCC2)ccc2cccnc12` (stereo unspecified), the activation factor was 2 (active).
The same measure for `CSc1ccc(C(=O)C2CCCN(C(=O)c3ccc(C)nc3)C2)cc1` (stereo unspecified): 1; for `CC1CN(C(=O)c2ccccc2NS(=O)(=O)c2cccc([N+](=O)[O-])c2)CC(C)O1` (stereo unspecified): 0.9.
As to `CCC(=O)N1c2ccccc2NC2=C(C(=O)CCC2)C1c1ccco1` (stereo unspecified), the activation factor was 1.
Consider `COc1ccc(F)c(-c2nc(CN3CCC(c4ccccc4)CC3)c(C)o2)c1`, for which the activation factor was 1.1.
As to `O=C(O)CSCC(=O)Nc1cccc(C(F)(F)F)c1`, the activation factor was 0.9.
Turning to `O=[N+]([O-])c1cc(S(=O)(=O)N2CCCC2)ccc1NN=C1CCCC1`, the activation factor is 0.9.
With `CCN(CC(=O)NC(=O)NCc1ccccc1)Cc1nc2ccccc2c(=O)[nH]1`, the activation factor was 1.5.
For `Cc1cc(C)nc(-n2ncc3c2CC(c2ccc(C(C)C)cc2)CC3=O)n1` (stereo unspecified), the activation factor was 0.8.
`Cc1ccsc1/C=N/n1c(=S)[nH]nc(C)c1=O`: the activation factor is 0.9.
In the case of `CN(c1ccc(OCC(=O)OCC(=O)Nc2cccc([N+](=O)[O-])c2)cc1)S(=O)(=O)c1ccc(F)cc1`, the activation factor is 0.8.
In the case of `Cc1ccc(S(=O)(=O)/N=C(/Nc2ccc3[nH]c(=O)[nH]c3c2)c2ccccc2)cc1`, the activation factor was 0.9.
Turning to `CC(=O)NCCC(=O)Nc1cc(S(=O)(=O)N2CCOCC2)ccc1N1CCOCC1`, the activation factor was 1.
In the case of `Cc1ccc(-n2cnc3ncnc(-c4ccccc4)c32)cc1`, the activation factor was 1.1.
Turning to `Clc1cccc(CN2COc3c(cc(Cl)c4cccnc34)C2)c1`, the activation factor was 0.8.
Regarding `COC(=O)CNC(=O)C(CCSC)NC(C)=O` (stereo unspecified) (Ac-[ξM]-Gly-OMe), the activation factor is 1.
For `CN(C)S(=O)(=O)Oc1ccccc1C(=O)Nc1ccccc1Cl`, the activation factor was 0.9.
The same measure for `Cc1ccc(Sc2ccncc2S(N)(=O)=O)cc1`: 0.5; for `CCN(CC)S(=O)(=O)c1ccc(OC(C)C)c(N)c1`: 1; for `CCOC(=O)c1c(NC(=O)Cn2nc(C(F)(F)F)cc2C)sc2c1CCC2`: 1.
As for `CCc1nnc(NC(=O)C2CC(=O)N(c3ccc4c(c3)OCCO4)C2)s1` (stereo unspecified), the figure is 0.4; as for `CCOC(=O)CN1CCC(c2ccccc2)CC1`, 1.
On to `Cc1ccccc1OCC(=O)Nc1nc(C)c(C(=O)N(C)C)s1`, for which the activation factor is 1.
With `CCNS(=O)(=O)c1ccc(NC(=O)Nc2cccc(C(F)(F)F)c2)cc1`, the activation factor was 0.6.
For the molecule `Cc1ccccc1NC(=O)c1ccc(COc2ccc3c(C)cc(=O)oc3c2)cc1`, the activation factor was 1.
As for `O=C(Nc1nnc(C2COc3ccccc3O2)o1)c1ccc(F)cc1` (stereo unspecified), the figure is 1.
Regarding `Cc1c(Br)ccc(NC(=O)COc2ccccc2C(N)=O)c1C`, the activation factor was 0.9.
As for `NNC(=O)C1CC(O)CN1S(=O)(=O)c1ccc(Cl)cc1` (stereo unspecified), the figure is 1.1.
Turning to `CCn1cc(/C=C2/SC(=S)NC2=O)c(C)n1`, the activation factor was 1.1.
The same measure for `CC(=O)c1ccc(NC(=O)C(C)NCc2ccc(Cl)cc2)cc1` (stereo unspecified): 0.9; for `Cc1ccc([N+](=O)[O-])c(OCCCNCC(C)O)c1` (stereo unspecified): 1.
On to `CC(=O)NC1=NN(C(C)=O)C(C)(c2ccc(C)cc2)S1` (stereo unspecified), for which the activation factor was 0.9.
Turning to `C=C(C)c1cccc(C(C)(C)NC(=O)NCCN(CC)CC)c1`, the activation factor was 1.2.
`COCCCNC(=O)Cn1cc(/C=C(\C#N)C(=O)N2CCN(c3ccccc3)CC2)c2ccccc21`: the activation factor is 1.
`CCOC(=O)NN1C(=O)c2ccccc2NC1c1ccccc1O` (stereo unspecified): the activation factor is 1.
Regarding `Cc1ccc(OCCCC(=O)NC(C)c2ccccc2)c(C)c1` (stereo unspecified), the activation factor is 1.
Regarding `Cc1ccc(NC(=O)NC2CCCCC2)cc1S(=O)(=O)N1CCOCC1`, the activation factor was 1.2.
Regarding `COc1cccc(NC(=S)C(C#N)=C2N(C)c3ccccc3N2C)c1`, the activation factor was 1.1.
Take `O=C1c2ccccc2NC(c2ccccc2O)N1NS(=O)(=O)c1ccccc1` (stereo unspecified): the activation factor is 1.
In the case of `S=C(NCc1cccnc1)Nc1ccc(Cl)cc1Cl`, the activation factor was 0.9.
For the molecule `CCOC(=O)COc1cc(O)c2c(=O)cc(-c3ccccc3)oc2c1`, the activation factor was 1.1.
As for `COc1ccccc1NC1=NC(c2ccc(Cl)cc2)N=C(N)N1` (stereo unspecified), the figure is 2.7 (active); as for `COC(=O)c1cccc([N+](=O)[O-])c1CS(=O)(=O)c1ccc(C)cc1`, 0.8.
In the case of `O=[N+]([O-])c1ccc2c(c1)C(N1CCOCC1)/C(=C/C1(O)CCCCC1)O2` (stereo unspecified), the activation factor was 1.1.
Take `CCc1ccc(Nc2nnc(SCC(=O)c3ccc4c(c3)NC(=O)CO4)s2)cc1`: the activation factor is 1.2.
For `CCCn1c(C(Cc2ccccc2)NC(=O)COC)nc2ccccc21` (stereo unspecified), the activation factor is 0.9.
As for `CCN(CC(=O)Nc1ccc(Cl)c(S(=O)(=O)N(C)C)c1)Cc1nc2ccccc2c(=O)[nH]1`, the activation factor is 2.1 (active).
On to `CC(C)NC(=S)N1CCN(C(c2ccccc2)c2ccccc2)CC1`, for which the activation factor was 0.9.
The same measure for `CCOc1cc(NC(=S)NCc2ccco2)c(OCC)cc1NC(=O)c1ccco1`: 1.
For `CCn1c(SCC(=O)Nc2ccc3c(c2)OCCO3)nc2c(c1=O)SC(C)C2` (stereo unspecified), the activation factor is 1.
As to `Cc1[nH]c2c(C(=O)N3CCCC(CCC(=O)NCc4ccccc4F)C3)cccc2c1C` (stereo unspecified), the activation factor was 1.3.
The same measure for `O=C(COC(=O)c1cccc(Br)c1)Nc1cccc2c1C(=O)c1ccccc1C2=O`: 0.8.
As for `COc1ccc(OC)c(NC(=S)N2CCc3ccccc3C2)c1`, the activation factor was 1.
For the molecule `O=C(NCc1ccccc1Cl)C1CCN(S(=O)(=O)N2CCOCC2)CC1`, the activation factor was 1.
As for `O=C(Nc1ccc2c(c1)C(=O)OC2)Nc1cccc2ccccc12`, the figure is 1.1; as for `O=[N+]([O-])c1cc(S(=O)(=O)Nc2cccc(Cl)c2)ccc1N=Nc1c(O)[nH]c2ccccc12`, 0.8.
